Here are results for eight compounds from PubChem BioAssay (NCI).

The panel holds about 83,000 compounds, 20% with a hit somewhere; the sample as a whole holds those more often.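 How to read the values: 0–100, growth inhibition (40 = 60% inhibited); 0, no net growth; -100 to 0, cell death (-40 = 40% of starting cells died; -100 = all dead).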 Unmarked numbers belong to inactive results. Calls of active or inactive are those of the source. How the source made its calls: active means growth percent below 10; inactive means the rest.

Test systems include NCI-H23 lung; NCI-H226 lung; NCI-H322M lung; HOP-62 NSCLC; NCI-H460 lung; HOP-92 NSCLC; NCI-H522 lung; A549/ATCC NSCLC; 786-0 renal; COLO 205 colon; DU-145 prostate; K-562 leukemia; MALME-3M melanoma; RXF 393 renal; SF-268 CNS; SF-295 CNS; SF-539 CNS; UACC-257 melanoma; M14 melanoma.
Holding throughout (assay): NCI-60 one-dose screen, 48 h (100 = growth as untreated, 0 = no growth, -100 = all killed)
Holding throughout (conditions): 10 µM unless noted

`CC(=O)Nc1cccc(Nc2nc(N[C@H]3CCCc4ccccc43)c3ccccc3n2)c1`: the growth with NCI-H23 lung was 104%; with NCI-H226 lung it was 111%; in the experiment on NCI-H322M lung, 103%; in the experiment with HOP-62 NSCLC, 102%; in the experiment with NCI-H460 lung, 104%; in the experiment with HOP-92 NSCLC, 110%. Also, the growth in the experiment on NCI-H522 lung is 97.5%; in the experiment on A549/ATCC NSCLC, 104%; in the experiment on 786-0 renal, 106%; with COLO 205 colon it was 109%; in the experiment with DU-145 prostate, 104%; in the experiment with K-562 leukemia, 94.2%. Moreover, the growth in the experiment on MALME-3M melanoma is 102%; in the experiment on RXF 393 renal, 120%; in the experiment on SF-268 CNS, 95.5%; with SF-295 CNS, 97.3%; with SF-539 CNS, 97.2%; in the experiment on UACC-257 melanoma, 102%. Also, the growth in the experiment on M14 melanoma is 101%.

`Clc1cccc(Cl)c1/C=C/c1cc(/C=C/c2ccc(Br)cc2)c2ccccc2n1`: the growth with NCI-H23 lung is 98.2%; in the experiment on NCI-H226 lung it was 93%; with NCI-H322M lung it was 89.7%; in the experiment with HOP-62 NSCLC, 94%; with NCI-H460 lung, 99.5%; with HOP-92 NSCLC, 86.2%. The growth was 97.9% in the experiment with NCI-H522 lung; 98.2% in the experiment with A549/ATCC NSCLC; 92.2% with 786-0 renal; 117% in the experiment on COLO 205 colon; 110% in the experiment on DU-145 prostate; 99.5% in the experiment with K-562 leukemia. The growth with MALME-3M melanoma was 91.8%; in the experiment with RXF 393 renal, 83.4%; in the experiment on SF-268 CNS it was 110%; in the experiment on SF-295 CNS it was 99.2%; in the experiment with SF-539 CNS it was 95.7%; with UACC-257 melanoma, 105%. The growth in the experiment with M14 melanoma was 101%.

`COc1cc(/C=C/C(=O)c2nnn(-c3ccc(Cl)cc3)c2C)cc(OC)c1OC`: the growth in the experiment with NCI-H23 lung was 26.9%; in the experiment on NCI-H226 lung it was 40%; with NCI-H322M lung, 63.1%; in the experiment with HOP-62 NSCLC, 37.2%; in the experiment with NCI-H460 lung it was 14.2%; in the experiment with HOP-92 NSCLC, 38.7%. Moreover, the growth was 28% in the experiment with NCI-H522 lung; 34.9% with A549/ATCC NSCLC; 65.8% in the experiment on 786-0 renal; 41.5% in the experiment on COLO 205 colon; 17.3% in the experiment with DU-145 prostate; 3.43% (active) in the experiment with K-562 leukemia. For the same compound, the growth is 49% with MALME-3M melanoma; 49.7% in the experiment with RXF 393 renal; 38.8% in the experiment with SF-268 CNS; 51.8% in the experiment with SF-295 CNS; 52% with SF-539 CNS; 35.3% in the experiment with UACC-257 melanoma. For the same compound, the growth in the experiment on M14 melanoma is 30.4%.

Consider `N#Cc1ccc(/C=N/NC(=O)c2[nH]c3ccc(Br)cc3c2-c2ccccc2)o1`, for which the growth is 3.75% (active) in the experiment on NCI-H23 lung; 22.9% in the experiment on NCI-H226 lung; 41.3% in the experiment on NCI-H322M lung; 16.6% with HOP-62 NSCLC; 1.47% (active) in the experiment on NCI-H460 lung; -2.77% (active) with HOP-92 NSCLC. Further, the growth in the experiment with NCI-H522 lung is -36.4% (active); with A549/ATCC NSCLC, 12.7%; with 786-0 renal, -1.06% (active); in the experiment with COLO 205 colon, -25.2% (active); in the experiment with DU-145 prostate it was 8.4% (active); with K-562 leukemia, 2.28% (active). Moreover, the growth is 22% with MALME-3M melanoma; -2.8% (active) in the experiment with RXF 393 renal; 17.7% in the experiment with SF-268 CNS; 16% in the experiment on SF-295 CNS; -16.8% (active) in the experiment with SF-539 CNS; 13.6% with UACC-257 melanoma. Further, in the experiment with M14 melanoma, the growth was 12.1%.

Consider `O=C(N/N=C/c1ccc(-c2ccc(O)cc2)s1)c1[nH]c2ccc(Br)cc2c1-c1ccccc1`, for which the growth with NCI-H23 lung was 7.67% (active); with NCI-H226 lung, 27.6%; in the experiment on NCI-H322M lung, 29.8%; with HOP-62 NSCLC it was 21.2%; with NCI-H460 lung, -18.3% (active); with HOP-92 NSCLC, -24.8% (active). The growth in the experiment with NCI-H522 lung was 18.6%; in the experiment with A549/ATCC NSCLC, 23.8%; in the experiment on 786-0 renal it was -28% (active); in the experiment on COLO 205 colon it was -32.9% (active); in the experiment on DU-145 prostate, 30.1%; in the experiment on K-562 leukemia it was 2.31% (active). Further, the growth was -2.08% (active) in the experiment on MALME-3M melanoma; -29.5% (active) with RXF 393 renal; 28.9% with SF-268 CNS; 0.137% (active) in the experiment on SF-295 CNS; -57.2% (active) with SF-539 CNS; 53.9% in the experiment with UACC-257 melanoma. Moreover, in the experiment with M14 melanoma, the growth is 9.8% (active).

Turning to `O=c1c2ccccc2nc(-c2ccccc2)n1/N=C/c1ccc2ccccc2c1`, the growth with NCI-H23 lung was 68.2%; in the experiment with NCI-H226 lung, 53.3%; with NCI-H322M lung, 80.1%; with HOP-62 NSCLC, 55.7%; in the experiment on NCI-H460 lung, 8.58% (active); in the experiment with HOP-92 NSCLC, 79.7%. Further, the growth in the experiment with NCI-H522 lung is 63.1%; in the experiment with A549/ATCC NSCLC, 41.8%; in the experiment on 786-0 renal, 53%; in the experiment on COLO 205 colon it was 58.2%; in the experiment on DU-145 prostate, 55.8%; in the experiment on K-562 leukemia it was 26.7%. Moreover, the growth with MALME-3M melanoma is 59%; in the experiment on RXF 393 renal, 81.2%; with SF-268 CNS, 49.9%; in the experiment with SF-295 CNS, 46.8%; in the experiment with SF-539 CNS, 27.2%; in the experiment with UACC-257 melanoma, 49.3%. Further, the growth with M14 melanoma is 57.2%.

As for `N#Cc1c(-c2cccc(Cl)c2Cl)cc(-c2c[nH]c3ccccc23)[nH]c1=O`, the growth with NCI-H23 lung is 70.2%; with NCI-H226 lung it was 8.48% (active); with NCI-H322M lung it was 76.5%; in the experiment with HOP-62 NSCLC it was 80.1%; in the experiment on NCI-H460 lung it was 85.6%; in the experiment on HOP-92 NSCLC, -0.53% (active). In addition, the growth in the experiment on NCI-H522 lung was 70.2%; in the experiment on A549/ATCC NSCLC, 67.2%; with 786-0 renal, 16.9%; in the experiment on COLO 205 colon, 105%; in the experiment with DU-145 prostate, 68.1%; with K-562 leukemia, 30.1%. For the same compound, the growth is 54.4% in the experiment on MALME-3M melanoma; 36.8% with RXF 393 renal; 89.7% with SF-268 CNS; 51.7% with SF-295 CNS; 68.1% in the experiment with SF-539 CNS; 101% in the experiment on UACC-257 melanoma. For the same compound, the growth in the experiment with M14 melanoma is 34.7%.

`C=C1CC[C@@H]2[C@]3(C)COC(c4cn[nH]c4-c4ccccc4)O[C@@H]3CC[C@@]2(C)[C@@H]1C/C=C1/C(=O)OCC1O` (some centres not stated): the growth in the experiment with NCI-H23 lung was -27.2% (active); in the experiment with NCI-H226 lung, -30.6% (active); in the experiment with NCI-H322M lung it was 83.7%; in the experiment on HOP-62 NSCLC, 63.8%; with NCI-H460 lung, 18%; with HOP-92 NSCLC, -12.4% (active). Moreover, the growth in the experiment on NCI-H522 lung is 1.15% (active); in the experiment on A549/ATCC NSCLC, 56.1%; in the experiment with 786-0 renal, -72.8% (active); with COLO 205 colon, -10.8% (active); in the experiment with DU-145 prostate, 5.39% (active); in the experiment with K-562 leukemia it was -10.2% (active). Moreover, the growth in the experiment with MALME-3M melanoma was -81.2% (active); in the experiment with RXF 393 renal, -59.4% (active); with SF-268 CNS, 36.5%; with SF-295 CNS it was 50.2%; in the experiment on SF-539 CNS it was -74.8% (active); in the experiment on UACC-257 melanoma, 13.5%. In the experiment with M14 melanoma, the growth was -17.5% (active).
